# Measured values reported in paper PMC5540273 (PLoS ONE, 2017).
# Assays:
# Conditions in all cases: concentration: 1 μM,replicates: in singlicate; n = 1
# [1] = tested on: T1, RSK4(Kin.Dom.1-N-terminal)
# T1 construct: gene RPS6KA6
# [2] = tested on: T2, RSK4(Kin.Dom.2-C-terminal)
# T2 construct: gene RPS6KA6
# S6K1 = tested on: S6K1
# SBK1 = tested on: SBK1
# SGK2 = tested on: SGK2
# SGK3 = tested on: SGK3
# SGK = tested on: SGK
# SIK2 = tested on: SIK2
# SIK = tested on: SIK
# SLK = tested on: SLK
# 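Note: KINOMEscan kinase panel screen.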
smiles,measurement,setting,value
Cl.Cl.NC[C@H](CC1CCCCC1)NC(=O)c1ccc(-c2ccnc3[nH]ccc23)s1 [GSK1581428],%Inh,[1],84%
same,%Inh,[2],12%
same,%Inh,S6K1,93%
same,%Inh,SBK1,88%
same,%Inh,SGK2,79%
same,%Inh,SGK3,92.9%
same,%Inh,SGK,80%
same,%Inh,SIK2,16%
same,%Inh,SIK,11%
same,%Inh,SLK,75%
CSc1nccc(-c2c(-c3ccc(F)cc3)ncn2CCCN2CCOCC2)n1.Cl [SB-217146],%Inh,[1],18%
same,%Inh,[2],21%
same,%Inh,S6K1,17%
same,%Inh,SBK1,6%
same,%Inh,SGK2,0%
same,%Inh,SGK3,13%
same,%Inh,SGK,10%
same,%Inh,SIK2,0%
same,%Inh,SIK,0%
same,%Inh,SLK,0%
C[C@@H]1CNc2c(sc3ccc4nc(-c5ccncc5)ccc4c23)C(=O)N1,%Inh,[1],38%
same,%Inh,[2],21%
same,%Inh,S6K1,0%
same,%Inh,SBK1,30%
same,%Inh,SGK2,0%
same,%Inh,SGK3,18%
same,%Inh,SGK,0%
same,%Inh,SIK2,0%
same,%Inh,SIK,5%
same,%Inh,SLK,1%
CS(=O)c1ccc(-c2coc3ccc(-c4n[nH]c(=O)o4)cc23)cc1 (stereo not drawn),%Inh,[1],6%
same,%Inh,[2],27%
same,%Inh,S6K1,3%
same,%Inh,SBK1,85%
same,%Inh,SGK2,12%
same,%Inh,SGK3,15%
same,%Inh,SGK,31%
same,%Inh,SIK2,11%
same,%Inh,SIK,2%
same,%Inh,SLK,9%
COc1cccc(CNC(=O)NC2CCN(c3ccnc(Nc4cc(OC)c(OC)c(OC)c4)n3)C2)c1 (stereo not drawn) [GSK1379765],%Inh,[1],7%
same,%Inh,[2],3%
same,%Inh,S6K1,14%
same,%Inh,SBK1,19%
same,%Inh,SGK2,4%
same,%Inh,SGK3,2%
same,%Inh,SGK,0%
same,%Inh,SIK2,0%
same,%Inh,SIK,0%
same,%Inh,SLK,30%
COc1cc2c(Nc3ccc(NC(=O)c4ccccc4)cc3)ncnc2cc1OCCCN1CCOCC1 [GSK301329],%Inh,[1],0%
same,%Inh,[2],0%
same,%Inh,S6K1,24%
same,%Inh,SBK1,14%
same,%Inh,SGK2,2%
same,%Inh,SGK3,1%
same,%Inh,SGK,0%
same,%Inh,SIK2,4%
same,%Inh,SIK,2%
same,%Inh,SLK,58%
CC(=O)Nc1ccc(-c2cc3ncnc(SCC(=O)O)c3s2)cc1,%Inh,[1],13%
same,%Inh,[2],18%
same,%Inh,S6K1,0%
same,%Inh,SBK1,22%
same,%Inh,SGK2,0%
same,%Inh,SGK3,39%
same,%Inh,SGK,0%
same,%Inh,SIK2,24%
same,%Inh,SIK,6%
same,%Inh,SLK,18%
Cc1ccc(CC(=O)N2CCc3cc(-c4cn(C)c5ncnc(N)c45)ccc32)cc1 [GSK2634758],%Inh,[1],0%
same,%Inh,[2],15%
same,%Inh,S6K1,5%
same,%Inh,SBK1,7%
same,%Inh,SGK2,0%
same,%Inh,SGK3,4%
same,%Inh,SGK,0%
same,%Inh,SIK2,0%
same,%Inh,SIK,32%
same,%Inh,SLK,59%
c1ccc(Oc2ccc(Nc3ccnc4ccc(-c5ccccn5)cc34)cc2)cc1 [GW407034],%Inh,[1],4%
same,%Inh,[2],14%
same,%Inh,S6K1,2%
same,%Inh,SBK1,60%
same,%Inh,SGK2,0%
same,%Inh,SGK3,0%
same,%Inh,SGK,0%
same,%Inh,SIK2,0%
same,%Inh,SIK,0%
same,%Inh,SLK,10%
CN(c1ccccc1CNc1nc(Nc2ccc3c(c2)CC(=O)N3)ncc1C(F)(F)F)S(C)(=O)=O,%Inh,[1],67%
same,%Inh,[2],2%
same,%Inh,S6K1,22%
same,%Inh,SBK1,3%
same,%Inh,SGK2,0%
same,%Inh,SGK3,32%
same,%Inh,SGK,18%
same,%Inh,SIK2,40%
same,%Inh,SIK,16%
same,%Inh,SLK,94.8%
Cc1cccc(-c2nc(Nc3ccncc3)c3sccc3n2)n1 [GW869641],%Inh,[1],41%
same,%Inh,[2],37%
same,%Inh,S6K1,13%
same,%Inh,SBK1,58%
same,%Inh,SGK2,11%
same,%Inh,SGK3,27%
same,%Inh,SGK,24%
same,%Inh,SIK2,0%
same,%Inh,SIK,7%
same,%Inh,SLK,57%
CS(=O)(=O)Nc1ccc(-c2ccnc3[nH]ccc23)cc1 [GSK993273],%Inh,[1],27%
same,%Inh,[2],60%
same,%Inh,S6K1,37%
same,%Inh,SBK1,55%
same,%Inh,SGK2,13%
same,%Inh,SGK3,12%
same,%Inh,SGK,24%
same,%Inh,SIK2,39%
same,%Inh,SIK,9%
same,%Inh,SLK,49%
Cc1ccn2nc(-c3ccc(F)cc3)c(-c3ccncc3)c2c1.Cl [GW457859],%Inh,[1],0%
same,%Inh,[2],85%
same,%Inh,S6K1,1%
same,%Inh,SBK1,10%
same,%Inh,SGK2,0%
same,%Inh,SGK3,5%
same,%Inh,SGK,22%
same,%Inh,SIK2,0%
same,%Inh,SIK,0%
same,%Inh,SLK,2%
CN(c1ccc2c(c1)nc(NCc1ccc(F)cc1)n2C)c1ccnc(Nc2ccc(CS(C)(=O)=O)cc2)n1.Cl [GW813244],%Inh,[1],16%
same,%Inh,[2],0%
same,%Inh,S6K1,11%
same,%Inh,SBK1,10%
same,%Inh,SGK2,18%
same,%Inh,SGK3,0%
same,%Inh,SGK,17%
same,%Inh,SIK2,39%
same,%Inh,SIK,0%
same,%Inh,SLK,61%
C[C@@H](Oc1cc(-n2cnc3ccc(-c4ccncc4)cc32)sc1C(N)=O)c1ccccc1Cl [GSK483724],%Inh,[1],12%
same,%Inh,[2],0%
same,%Inh,S6K1,0%
same,%Inh,SBK1,6%
same,%Inh,SGK2,14%
same,%Inh,SGK3,0%
same,%Inh,SGK,7%
same,%Inh,SIK2,0%
same,%Inh,SIK,11%
same,%Inh,SLK,95.5%
NC(=O)Nc1sc(-c2ccc(F)cc2)cc1C(N)=O [GW789449],%Inh,[1],76%
same,%Inh,[2],4%
same,%Inh,S6K1,3%
same,%Inh,SBK1,16%
same,%Inh,SGK2,10%
same,%Inh,SGK3,31%
same,%Inh,SGK,1%
same,%Inh,SIK2,16%
same,%Inh,SIK,21%
same,%Inh,SLK,25%
Cc1ccc2c(-c3ccnc(Nc4ccc(C(F)(F)F)cc4)n3)cnn2n1 [GW819776],%Inh,[1],23%
same,%Inh,[2],0%
same,%Inh,S6K1,29%
same,%Inh,SBK1,8%
same,%Inh,SGK2,0%
same,%Inh,SGK3,0%
same,%Inh,SGK,9%
same,%Inh,SIK2,2%
same,%Inh,SIK,0%
same,%Inh,SLK,21%
O=C(Nc1ccc(Oc2ccc3nc(NC(=O)C4CC4)cn3n2)c(F)c1)c1cccn(-c2ccccc2)c1=O,%Inh,[1],0%
same,%Inh,[2],0%
same,%Inh,S6K1,0%
same,%Inh,SBK1,0%
same,%Inh,SGK2,0%
same,%Inh,SGK3,0%
same,%Inh,SGK,0%
same,%Inh,SIK2,8%
same,%Inh,SIK,59%
same,%Inh,SLK,0%
COc1cccc(OC)c1C(=O)Nc1cccc(-c2nn3ccccc3c2-c2ccnc(Nc3cccc(F)c3)n2)c1 [GSK361065],%Inh,[1],0%
same,%Inh,[2],12%
same,%Inh,S6K1,0%
same,%Inh,SBK1,0%
same,%Inh,SGK2,26%
same,%Inh,SGK3,65%
same,%Inh,SGK,18%
same,%Inh,SIK2,0%
same,%Inh,SIK,25%
same,%Inh,SLK,41%
Cc1nnc(-c2ccc3occ(-c4ccc(S(C)=O)cc4)c3n2)o1 (stereo not drawn),%Inh,[1],0%
same,%Inh,[2],15%
same,%Inh,S6K1,0%
same,%Inh,SBK1,0%
same,%Inh,SGK2,0%
same,%Inh,SGK3,0%
same,%Inh,SGK,0%
same,%Inh,SIK2,59%
same,%Inh,SIK,4%
same,%Inh,SLK,0%
O=c1[nH]cc(-c2ccc(O)cc2)c2sc(-c3ccncc3)cc12 [GSK1033723],%Inh,[1],0%
same,%Inh,[2],15%
same,%Inh,S6K1,0%
same,%Inh,SBK1,9%
same,%Inh,SGK2,0%
same,%Inh,SGK3,2%
same,%Inh,SGK,0%
same,%Inh,SIK2,0%
same,%Inh,SIK,0%
same,%Inh,SLK,1%
O=C(Nc1cccc(C(F)(F)F)c1)c1cccc(Oc2ccc3nccn3n2)c1,%Inh,[1],23%
same,%Inh,[2],22%
same,%Inh,S6K1,2%
same,%Inh,SBK1,35%
same,%Inh,SGK2,15%
same,%Inh,SGK3,14%
same,%Inh,SGK,9%
same,%Inh,SIK2,0%
same,%Inh,SIK,0%
same,%Inh,SLK,10%
CC(C(=O)NC1CCN(c2ccnc(Nc3ccc(F)cc3)n2)C1)c1ccc(Cl)cc1 (stereo not drawn) [GSK1379713],%Inh,[1],0%
same,%Inh,[2],0%
same,%Inh,S6K1,0%
same,%Inh,SBK1,7%
same,%Inh,SGK2,0%
same,%Inh,SGK3,0%
same,%Inh,SGK,0%
same,%Inh,SIK2,0%
same,%Inh,SIK,0%
same,%Inh,SLK,17%
Cl.Nc1n[nH]c2cc(-c3ccccn3)ccc12 [GSK2189892],%Inh,[1],3%
same,%Inh,[2],0%
same,%Inh,S6K1,0%
same,%Inh,SBK1,28%
same,%Inh,SGK2,0%
same,%Inh,SGK3,0%
same,%Inh,SGK,0%
same,%Inh,SIK2,0%
same,%Inh,SIK,0%
same,%Inh,SLK,14%
Nc1nccc(-c2ccc3c(N)n[nH]c3c2)n1 [GSK1034945],%Inh,[1],59%
same,%Inh,[2],24%
same,%Inh,S6K1,1%
same,%Inh,SBK1,25%
same,%Inh,SGK2,4%
same,%Inh,SGK3,24%
same,%Inh,SGK,0%
same,%Inh,SIK2,0%
same,%Inh,SIK,0%
same,%Inh,SLK,25%
NC(=O)c1ccc(-c2cc3ncnc(SCC(=O)O)c3s2)cc1,%Inh,[1],0%
same,%Inh,[2],0%
same,%Inh,S6K1,15%
same,%Inh,SBK1,0%
same,%Inh,SGK2,0%
same,%Inh,SGK3,0%
same,%Inh,SGK,0%
same,%Inh,SIK2,7%
same,%Inh,SIK,6%
same,%Inh,SLK,10%
N#Cc1cccc(C(=O)NC2CCN(c3ccnc(Nc4ccc(F)cc4)n3)C2)c1 (stereo not drawn) [GSK1379708],%Inh,[1],0%
same,%Inh,[2],0%
same,%Inh,S6K1,1%
same,%Inh,SBK1,2%
same,%Inh,SGK2,5%
same,%Inh,SGK3,0%
same,%Inh,SGK,0%
same,%Inh,SIK2,0%
same,%Inh,SIK,7%
same,%Inh,SLK,16%
CC(C)c1nc(-c2cccc(NS(=O)(=O)c3ccccc3)c2)c(-c2ccnc(Nc3ccc4c(c3)CN(C)CC4)n2)s1 [GSK1649598],%Inh,[1],0%
same,%Inh,[2],46%
same,%Inh,S6K1,66%
same,%Inh,SBK1,43%
same,%Inh,SGK2,35%
same,%Inh,SGK3,53%
same,%Inh,SGK,77%
same,%Inh,SIK2,87%
same,%Inh,SIK,99.6%
same,%Inh,SLK,88%
O=C(Nc1cccc(Oc2ccc3nccn3n2)c1)Nc1cccc(C(F)(F)F)c1,%Inh,[1],0%
same,%Inh,[2],0%
same,%Inh,S6K1,0%
same,%Inh,SBK1,0%
same,%Inh,SGK2,8%
same,%Inh,SGK3,8%
same,%Inh,SGK,0%
same,%Inh,SIK2,16%
same,%Inh,SIK,17%
same,%Inh,SLK,0%
CCn1c(-c2nonc2N)nc2cncc(CNC3CCNCC3)c21.Cl [SB-747651],%Inh,[1],10%
same,%Inh,[2],25%
same,%Inh,S6K1,60%
same,%Inh,SBK1,25%
same,%Inh,SGK2,7%
same,%Inh,SGK3,43%
same,%Inh,SGK,0%
same,%Inh,SIK2,0%
same,%Inh,SIK,0%
same,%Inh,SLK,9%
CCN1CCN(CCCC(=O)Nc2n[nH]c3nc(-c4ccc(O)cc4)c(Br)cc23)CC1 [SB-731579],%Inh,[1],20%
same,%Inh,[2],0%
same,%Inh,S6K1,0%
same,%Inh,SBK1,10%
same,%Inh,SGK2,0%
same,%Inh,SGK3,0%
same,%Inh,SGK,0%
same,%Inh,SIK2,0%
same,%Inh,SIK,0%
same,%Inh,SLK,78%
Cc1cccc2c(-c3ccncc3)c(-c3ccc(F)cc3)nn12.Cl [GW461487],%Inh,[1],21%
same,%Inh,[2],83%
same,%Inh,S6K1,5%
same,%Inh,SBK1,8%
same,%Inh,SGK2,8%
same,%Inh,SGK3,13%
same,%Inh,SGK,0%
same,%Inh,SIK2,0%
same,%Inh,SIK,0%
same,%Inh,SLK,15%
COc1cc(Nc2nccc(N3CCC(NC(=O)c4cccc(C#N)c4)C3)n2)cc(OC)c1OC (stereo not drawn) [GSK1379751],%Inh,[1],0%
same,%Inh,[2],9%
same,%Inh,S6K1,0%
same,%Inh,SBK1,22%
same,%Inh,SGK2,2%
same,%Inh,SGK3,0%
same,%Inh,SGK,3%
same,%Inh,SIK2,0%
same,%Inh,SIK,0%
same,%Inh,SLK,1%
